Over roughly 16,000 sequences, “Z-score” has its median near -0.37; the highest 2% begin near 3.2. The entries come from a sample that favours the highest values as a whole.
Tested on: RBM10 RRM1-ZnF (GST-tagged construct)
Test: RNAcompete 7-mer binding Z-score; higher = stronger binding preference
Method in brief: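 Each heptamer motif was given a one-sided Z-score for enrichment across the probes that contained it. GST-tagged RBM10 constructs (20 pmol) were combined with 1.5 nmol of a designed pool of 241 399 RNAs of up to 41 nt, transcribed from microarray-derived DNA templates. Binding took place in 1 ml Hepes pH 7.8 buffer containing KCl, NaCl, glycerol, DTT, BSA and glutathione Sepharose beads for 30 min at 4°C. After four 2-min washes at 4°C, bound RNA was identified by microarray hybridisation.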

Sequence	RNAcompete 7-mer binding Z-score
GGGUAGC	2.73
AGGAACU	-0.0155
AAAGGAG	3.8
AACGGUG	1.56
GGGAAAA	3.4
UGGGGGC	3.07
AAAUGGG	4.08
CAUGGGG	2.42
AGCUGUU	-0.737
UAGCGAU	-0.194
GAUGGUG	3.27
UCUUGAA	-0.785
CAGUGGG	2.24
UACUUUC	-0.974
CGACCUG	-0.571
AGGAGAU	1.41
UUAAAAA	-0.444
ACUUCUC	-0.841
ACGGUUG	1.78
AAGGGGG	4.31
UAUCGAU	-0.513
GAGGACC	0.235
AUGGGUC	2.19

Sequence	RNAcompete 7-mer binding Z-score
UGGAUUC	-0.0414
AUAGGGC	1.72
GGAGGGC	3.13
GGAGGGG	4.57
UGGAUAG	2.48
UAGUAGU	-0.035
GUGGAAG	3.83
CGAGGUA	1.57
CGGAUGG	2.38
AAAAAGG	2
CUGGAGA	0.501
AGGAUGG	3.77
UCGGGUU	1.12
CGGAGCG	1.23
CUAGCGA	-0.347
GAUGGGA	3.76
GCAUUCA	-0.396
GGGCAGG	3.39
UUCUUUG	-0.659
GUGGCGC	0.992
ACGAUUA	-0.366
GCAGGGU	3.43
CUAAUUG	-0.617

Sequence	RNAcompete 7-mer binding Z-score
AGGAUGC	1.03
GUGGAGG	3.91
CGAAUGG	1.29
GGAAUGU	1.94
CCAGUCC	-0.789
AGCUAAG	-0.035
UGAAUAG	0.387
GACCGGC	-0.532
AGGGUAU	3.69
GCGUUUG	0.131
CGUCUGC	-0.759
AGUUGCU	-0.334
GGGAUGU	3.21
GAGUGUA	0.972
UUGGGAG	2.68
ACUACUA	-0.402
ACUAUCU	-0.759
GUUACCG	-0.0999
AAACGGU	1.16
AAUGCCC	-0.613
AGGGAAC	2.57
GUAGGGC	2.49
AAUGGAA	3.35

Sequence	RNAcompete 7-mer binding Z-score
UAGGGAG	3.25
UGGGGUC	2.57
AAAGGAC	2.39
UCGGGGC	1.65
AUGGACA	1.95
GAUGGGU	3.53
GAGCUGA	0.417
CAUCACC	-0.795
AGCGGGG	4.14
GGUAUGU	1.56
GGAUAGG	4.11
GAAGUGU	1.08
GUGGGCA	3.06
GGAGGAU	2.46
AAAAUAU	-0.324
CAUAAGA	-0.513
GGGGGGA	3.3
GUAGUUC	-0.243
GAAUGCU	-0.184
GGUAGAG	3.37
GGGUGAC	3.04
UAUGGAG	1.67
AGUCAGU	0.0105

Sequence	RNAcompete 7-mer binding Z-score
GAUGGAA	3.36
GACAGCC	-0.539
CACCAAU	-0.639
CGGGUGG	3.64
CGGGGAA	2.71
ACGCUCU	-0.688
UCUGGGA	0.508
AUAGGGU	3.61
UCUGUGA	-0.581
GCGGUGU	1.1
UACGGAA	0.699
ACUGGGG	1.89
GCGGUGG	2.85
GAUAGGG	4.05
ACUCUAA	-0.685
AGGUGUU	0.988
GCAUUCG	-0.444
AAAGGGA	4.42
AGGGGCU	1.35
GUGGGCC	1.46
CUCAAUA	-0.802
ACAGCGA	-0.0674
UUAUCGG	-0.171

Sequence	RNAcompete 7-mer binding Z-score
CCGGGGG	1.54
GGACGGC	1.19
AGGGUUG	3.8
UUUGACC	-0.88
GGGUGGG	4.82
GAAGGAC	2.33
AUGACGG	1.39
UGGGCGG	3.38
AAUGGGU	3.89
AGGGUAC	2.1
GAGGGAC	2.06
UAUGGGC	1.47
GCCAGAG	0.00729
ACAUCGA	-0.48
CGGGGUA	3.2
GAAGUUA	0.309
GCGACCC	-0.545
AGAGAGG	1.27
AGUAGGC	0.975
UGAAGGU	2.57
GUUAUUC	-0.513
AAACCAC	-0.519
GUCCAUU	-0.818

Sequence	RNAcompete 7-mer binding Z-score
AAACCCA	-0.701
UCCGAUA	-0.746
GGCGGGU	2.9
CCGGGUG	1.47
AUACUAG	-0.337
AUGGAAC	1.99
AAAGGCG	1.21
GAAUCGG	1.41
ACGACAC	-0.496
GGAUUGU	1.22
AGGGGAU	3.64
CCAGCAA	-0.617
AGUGUGG	2.95
UAGAACU	-0.155
CGGGGUU	2.77
AGAGCUG	0.163
GGCCGAG	0.462
AAAUGGU	2.86
GGCUUUA	-0.418
UGGGAGU	2.27
ACAGAAG	0.595
GAGCGGG	3.61
UGAGGUA	1.97

Sequence	RNAcompete 7-mer binding Z-score
UUGGGUG	3.83
UUUGCGU	-0.642
GCGGGGA	3.67
GGGAAUU	2.4
CGAGGGG	2.86
GUAAGGA	2.67
CUGUCGG	-0.305
AAGAGCG	0.836
GAGGGAU	3.16
AGGUACG	0.751
UGGGUGG	4.14
CUAGCUG	-0.386
GGCCUAU	-0.565
UUUAUGG	0.303
UUGCAGA	-0.171
GAAGGAG	4.72
UGAGAGG	1.94
GGGUGGU	4.8
CGUUGAG	-0.0512
UGGAGUG	3.08
CCGUGCC	-0.532
UAGUUAA	-0.373
AUGGGCG	2.86

— the supplement of paper PMC5499739
